The text below walks through data of PubChem BioAssay AID485353 (National Center for Advancing Translational Sciences (NCATS), 2010).

The whole screen tested about 330,000 compounds, of which about 610 (0.18%) were called active. About 2% were inconclusive and are not listed. The sample holds actives, similar compounds and a random draw of the others, so the mix is not that of the screen. Values without a mark were called inactive. Calls follow the shape of the full dose curve.
Potency is read from the fitted curve at half-maximal effect.

This test is described as follows: qHTS of Yeast-based Assay for SARS-CoV PLP. Also: nearly all actives have a fitted effect of over 55% in size. As to activity, positive = growth rescue: 0% is about no effect. As to conditions: S. cerevisiae expressing SARS-CoV PLpro; Potency: growth rescue; series mostly up to 32.9 µM; activity, positive = growth rescue: at the top concentration. On the technique in general: In qHTS, concentration-response curves come from the screen itself.
`C=CCn1c(-c2sc(-c3ccccc3)nc2C)n[nH]c1=S`: the “activity, positive = growth rescue” value was 5.03%.
`CC(=O)N1N=C(c2ccncc2)OC1(Cc1ccccc1)Cc1ccccc1`: the “activity, positive = growth rescue” value was 0.466%.
Still for that read-out and setting: the result for `CCOC(=O)c1nn(-c2ccccc2F)c2nc(Nc3ccccc3)cc(=O)n12` reads 19.8%.
Consider `Cc1ccc(/C=N/NC(=O)C2=NNC(c3ccccc3)(c3ccccc3)C2)c(O)c1`, for which the Potency was 3.55 µM (active).
With `O=C(NCCCn1ccnc1)C(=O)NCC1OCCN1S(=O)(=O)c1cc(F)ccc1F` (stereo unspecified), the “activity, positive = growth rescue” value was 0.943%.
Still for that read-out and setting: the result for `Cc1nn2c(c1-c1ccccc1)N=C(c1ccco1)CC2c1ccccc1` (stereo unspecified) reads -7.14%; that for `CN(CC(=O)NCCN1CCOCC1)S(=O)(=O)c1ccc(F)cc1`, 3.57%; that for `CC[C@]12c3[nH]c4cc(CCC(=O)N(C)C)ccc4c3CCN1C(=O)[C@@H](CC(=O)NCCCN(C)C)C[C@@H]2C(=O)N1CCN(C(=O)c2ccco2)CC1`, 14.8%.
Still for that read-out and setting: the result for `Cc1[nH]n(-c2ccc([N+](=O)[O-])cc2)c(=O)c1C=NCCN1CCN(C(=O)c2ccccc2F)CC1` reads -15%.
Regarding `O=C(NN1C(=O)C2CCCCC2C1=O)c1ccco1` (stereo unspecified), the “activity, positive = growth rescue” value was 1.51%.
On the same count and under the same terms, the result for `COc1ccc(CNC(=O)c2c[nH]c3c(OC)cc(OC)cc3c2=O)cc1` reads 2.43%.
Consider `O=C(N/N=C/c1cc([N+](=O)[O-])ccc1O)/C(=C\c1cccs1)NC(=O)c1ccccc1`, for which the Potency is 3.98 µM (active).
In the case of `S=c1[nH]nc(-c2cccs2)n1/N=C/c1cn(-c2ccccc2)nc1-c1ccc(Cl)cc1`, the “activity, positive = growth rescue” value was 1.04%.
Same read-out and setting: the result for `Nc1ccc(Nc2cc(O)c3ncccc3c2)cc1` reads 4.05%; that for `CC1CN(C(=S)Nc2ccccc2F)CC(C)O1` (stereo unspecified), 0.954%; that for `Cn1c(SCC(=O)NC2CCCCC2)nnc1-c1ccc(N)cc1`, 0.0296%.
For `CCOC(=O)N1CCN(C(c2cccnc2)c2ccc3cccnc3c2O)CC1` (stereo unspecified), the Potency is 11.2 µM (active).
Consider `C/C(=N\NC(=O)c1cccc([N+](=O)[O-])c1)c1cccnc1`, for which the “activity, positive = growth rescue” value was 1.13%.
Consider `Cc1ccc(NC(=O)COc2ccc(-n3ccnc3)cc2)cc1Cl`, for which the “activity, positive = growth rescue” value is -21.9%.
Same read-out and setting: the result for `Cc1ccc(OCCC(=O)Nc2ccc(S(=O)(=O)Nc3nccs3)cc2)cc1` reads 0.527%.
On the same count and under the same terms, the result for `COc1ccc(NC(=O)C2CCC(CNS(=O)(=O)c3csc(C(N)=O)c3)CC2)cc1OC` (stereo unspecified) reads 2.32%; that for `O=C(Nc1ccc(S(=O)(=O)N2CCCCC2)cc1)C1CC(=O)N(c2ccc(F)cc2)C1` (stereo unspecified), 0.241%; that for `CCOCCCNC(=O)C(NC(=O)c1ccc(=O)[nH]c1)c1ccc(Cl)cc1` (stereo unspecified), 1.05%.
Same read-out and setting: the same measure for `O=C(NN1C(=O)C2C(C1=O)C1C=CC2C12CC2)c1ccccc1Cl` (stereo unspecified): 0.328%; for `CCc1nccn1CCC(=O)N1CCCC(N2CCN(c3ccccc3F)CC2)C1` (stereo unspecified): 5.56%; for `CSc1nc(-c2ccco2)nn1C(=O)c1ccccc1Cl`: -2.37%.
With `O=c1oc2ccccc2cc1-c1cn(-c2ccccc2)c(=S)[nH]1`, the “activity, positive = growth rescue” value was -4.67%.
With `O=C(CSC(=S)N1CCOCC1)c1ccccc1`, the “activity, positive = growth rescue” value was -10.4%.
The same measure, in the same setting: the same measure for `Cc1nc(-c2ccccc2)sc1C(=O)/C=C/N(C)C`: -1.29%; for `CN(CC(=O)Nc1ccc(S(=O)(=O)N2CCCC2)cc1)Cc1ccc(Cl)c(Cl)c1`: -24.7%.
On the same count and under the same terms, the same measure for `COC(=O)CCc1sc(Nc2ccc(Br)cc2)nc1-c1ccc(OC)cc1`: -25.4%; for `O=C(Oc1cccc(N2C(=O)C3C4c5ccccc5C(c5ccccc54)C3C2=O)c1)c1ccco1` (stereo unspecified): 17.8%.
`Cc1ccc(-n2[nH]c(C)c(/C=N/NC(=O)c3cccc([N+](=O)[O-])c3)c2=O)cc1C`: the Potency was 1.26 µM (active).
Turning to `Cc1cc(C)nc(N/N=C/c2c(CO)cnc(C)c2O)n1`, the “activity, positive = growth rescue” value was 0.145%.
Consider `Cc1nc2ccccc2n1C(=O)N1CCOCC1`, for which the “activity, positive = growth rescue” value was 20.8%.
As for `Cc1cc(C)c2nc3nc(C)cc(C)c3c(N)c2c1`, the “activity, positive = growth rescue” value was -3.61%.
On the same count and under the same terms, the result for `O=C(NC1CCN(S(=O)(=O)c2ccc(F)cc2)CC1)c1ccccc1` reads 0.666%; that for `O=C(CCN1C(=O)C2C3C=CC(C3)C2C1=O)Oc1ccc2ccccc2c1` (stereo unspecified), 0.162%.
As to `COc1cccc(NC(=O)CN(C)C(C)C(=O)Nc2ccc(C#N)cc2)c1` (stereo unspecified), the “activity, positive = growth rescue” value was 1.84%.
On to `COC(=O)c1scc(C)c1NC(=O)CSc1ccc(Cl)cc1`, for which the Potency was 0.708 µM (active).
For the molecule `CCCCC(=O)N(c1ccc(OC)cc1)C1C=CS(=O)(=O)C1` (stereo unspecified), the “activity, positive = growth rescue” value is -1.73%.
Same read-out and setting: the same measure for `CC(C)Cc1nnc(NC(=O)CCC(=O)Nc2ccc3cn[nH]c3c2)s1`: -0.296%; for `C=CCNC(=O)/C(=C\c1cccc([N+](=O)[O-])c1)NC(=O)c1ccccc1`: -8.39%.
As for `CN1CCN(C2=NCCO2)CC1`, the “activity, positive = growth rescue” value was -0.788%.
On to `Cc1cccc(N=C2NC(=O)/C(=C/c3cn(C)c4ccccc34)S2)c1`, for which the Potency is 15.8 µM (active).
With `COc1cccc(CNC(=O)CN(C)S(=O)(=O)c2ccc3c(c2)c(=O)n(C)c(=O)n3C)c1`, the Potency was 3.55 µM (active).
Regarding `O=c1c(Cl)c(NCc2ccc(F)cc2Cl)cnn1C12CC3CC(CC(C3)C1)C2`, the “activity, positive = growth rescue” value is -19.4%.
The same measure, in the same setting: the result for `Cc1nc(-c2ccc(Cl)cc2)sc1C(=O)CBr` reads -22%; that for `C/C(=N\NC(=O)c1ccoc1C)c1ccccc1O`, -15.6%; that for `O=C(CN1C(=O)/C(=C/c2ccccc2F)Sc2ccccc21)NCc1cccnc1`, 1.48%.
Same read-out and setting: the same measure for `O=C(CCc1nnc(CCCCc2ccccc2)o1)NC(c1cccnc1)C(F)(F)F` (stereo unspecified): 0.42%.
